Measurements from ChEMBL document CHEMBL2218924, “A broad activity screen in support of a chemogenomic map for kinase signalling research and drug discovery” (Biochem J, 2013).

What follows are compounds tested against Homeodomain-interacting protein kinase 3 (Homo sapiens) (UniProt Q9H422). Conditions: at 10 µM.
Chain of Homeodomain-interacting protein kinase 3 (Homo sapiens) (Q9H422 whole entry, looked up): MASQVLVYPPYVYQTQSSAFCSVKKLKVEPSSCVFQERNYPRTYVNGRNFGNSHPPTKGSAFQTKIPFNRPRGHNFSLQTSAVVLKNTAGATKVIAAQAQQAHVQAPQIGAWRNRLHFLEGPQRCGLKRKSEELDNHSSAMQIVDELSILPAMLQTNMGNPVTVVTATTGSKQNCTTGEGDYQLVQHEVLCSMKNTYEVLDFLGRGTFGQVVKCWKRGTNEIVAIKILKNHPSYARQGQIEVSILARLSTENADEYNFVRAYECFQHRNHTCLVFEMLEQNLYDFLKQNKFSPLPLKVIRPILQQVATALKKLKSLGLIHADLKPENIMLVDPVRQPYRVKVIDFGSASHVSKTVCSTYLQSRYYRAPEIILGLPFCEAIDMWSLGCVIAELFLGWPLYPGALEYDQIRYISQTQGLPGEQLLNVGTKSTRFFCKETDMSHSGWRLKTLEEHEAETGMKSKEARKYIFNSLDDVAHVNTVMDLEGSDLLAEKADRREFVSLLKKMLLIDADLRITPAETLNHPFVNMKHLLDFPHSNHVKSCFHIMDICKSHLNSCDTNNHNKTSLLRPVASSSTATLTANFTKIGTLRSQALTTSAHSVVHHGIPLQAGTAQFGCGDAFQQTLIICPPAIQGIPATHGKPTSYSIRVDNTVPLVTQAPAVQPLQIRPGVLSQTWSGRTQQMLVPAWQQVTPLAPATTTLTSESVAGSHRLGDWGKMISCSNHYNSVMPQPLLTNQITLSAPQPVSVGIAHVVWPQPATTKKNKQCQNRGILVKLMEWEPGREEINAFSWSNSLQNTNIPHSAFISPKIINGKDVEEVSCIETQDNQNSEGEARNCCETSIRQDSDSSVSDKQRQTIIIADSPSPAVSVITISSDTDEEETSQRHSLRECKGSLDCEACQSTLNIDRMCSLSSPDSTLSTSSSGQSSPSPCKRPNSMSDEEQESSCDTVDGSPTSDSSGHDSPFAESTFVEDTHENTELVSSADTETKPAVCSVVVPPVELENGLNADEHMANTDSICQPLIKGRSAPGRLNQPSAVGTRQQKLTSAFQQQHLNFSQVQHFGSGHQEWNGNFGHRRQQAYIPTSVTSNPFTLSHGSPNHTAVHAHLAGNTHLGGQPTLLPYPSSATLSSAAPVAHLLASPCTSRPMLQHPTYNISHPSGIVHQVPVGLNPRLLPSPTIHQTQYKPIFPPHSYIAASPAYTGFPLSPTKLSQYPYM

In order of rising residual activity:
1. O=C1NC(=O)/C(=C\c2ccc3nccnc3c2)S1  7%
2. O=Nc1c(-c2c(O)[nH]c3ccccc23)[nH]c2ccccc12  19%
3. Oc1c2ccccc2c2c3c(cccc13)N=N2  19%
4. Cn1cc(/C=C2\C(=O)Nc3ccc(S(N)(=O)=O)cc32)c2ccccc21  32%
5. O=C(O)c1ccc2c3c1cccc3c(=O)n1c3ccccc3nc21  48%
6. O=C1Nc2ccccc2/C1=C1/Nc2ccccc2/C1=N\OCCC(O)CO (stereo not given)  56%
7. CC(C)n1cnc2/c(=N/c3cccc(Cl)c3)nc(NCCO)[nH]c21  83%
8. Oc1ccc(Nc2nc(-c3ccc(Cl)cc3)cs2)cc1  85%
9. N#C/C(=C(\N)Sc1ccc(N)cc1)c1ccccc1C(F)(F)F  86%
10. O=C1c2ccccc2-[n+]2ccc3c([nH]c4ccccc43)c21  87%
11. O=C1NC(=O)/C(=C/c2ccc3c(c2)OC(F)(F)O3)S1  88%
12. O=C1Nc2cc(Br)ccc2/C1=C1/Nc2ccccc2/C1=N\O  88%
13. O=c1c2ccccc2[nH]c(=S)n1CCN1CCC(=C(c2ccc(F)cc2)c2ccc(F)cc2)CC1  88%
14. O=C1NC(=O)c2c1c1c3ccccc3[nH]c1c1[nH]c3cc(Br)ccc3c21  89%
15. Cn1nc2c3c(cccc31)C(=O)c1ccccc1-2  90%
16. COc1cc2ncnc(Nc3ccc(O)c(Br)c3)c2cc1OC  92%
17. Nc1ccc2ncnc(NCCc3ccc(Oc4ccccc4)cc3)c2c1  93%
18. Nc1n[nH]c2nnc(-c3c(-c4ccccc4)nn4ccccc34)cc12  93%
19. CN(C)c1ccc(/C=C2\C(=O)Nc3ccccc32)cc1  94%
20. Cn1cnc2cc3c(Nc4cccc(Br)c4)ncnc3cc21  95%
21. CNc1cc2c(Nc3cccc(Br)c3)ncnc2cn1  96%
22. Cc1nc2cc3nc(-c4cccs4)cnc3cc2n1C  97%
23. COc1ccc(C(=O)Nc2sc3c(c2C(N)=O)CCCC3)cc1OC  97%
24. COc1ccc(CNc2nc(N(CCO)CCO)nc3c2ncn3C(C)C)cc1  98%
25. NC(=O)c1ccc2[nH]c(-c3ccc(Oc4ccc(Cl)cc4)cc3)nc2c1  98%
26. c1ccc(-c2n[nH]cc2-c2ccnc3ccccc23)nc1  98%
27. COc1cccc(-c2cc(=O)c3ccccc3o2)c1N  98%
28. Cc1ccc(S(=O)(=O)/C=C/C#N)cc1  98%
29. CCC(=O)Nc1ccc2ncnc(Nc3cccc(Br)c3)c2c1  99%
30. O=C(Nc1cccc(Nc2cc(Nc3cccc(C(F)(F)F)c3)ncn2)c1)C1CC1  102%
31. COc1ccc(S(=O)(=O)N(CCO)c2ccccc2CN(C)C/C=C/c2ccc(Cl)cc2)cc1  102%
32. O=c1cc(-c2cccc3c2Sc2ccccc2S3)oc(N2CCOCC2)c1  104%
33. Oc1ccc(-c2nc(-c3ccc(F)cc3)c(-c3ccncc3)[nH]2)cc1  105%
34. Cc1cc2ncc(-c3ccccc3)nc2cc1C  107%
35. CO[C@H]1C[C@@H]2CC[C@@H](C)[C@@](O)(O2)C(=O)C(=O)N2CCCC[C@H]2C(=O)O[C@H]([C@H](C)C[C@@H]2CC[C@@H](O)[C@H](OC)C2)CC(=O)[C@H](C)/C=C(\C)[C@@H](O)[C@@H](OC)C(=O)[C@H](C)C[C@H](C)/C=C/C=C/C=C/1C  110%

The compounds below were run against T1, Serine/threonine-protein kinase haspin (Homo sapiens) (UniProt Q8TF76). Conditions: at 1 µM.
T1 sequence (whole entry): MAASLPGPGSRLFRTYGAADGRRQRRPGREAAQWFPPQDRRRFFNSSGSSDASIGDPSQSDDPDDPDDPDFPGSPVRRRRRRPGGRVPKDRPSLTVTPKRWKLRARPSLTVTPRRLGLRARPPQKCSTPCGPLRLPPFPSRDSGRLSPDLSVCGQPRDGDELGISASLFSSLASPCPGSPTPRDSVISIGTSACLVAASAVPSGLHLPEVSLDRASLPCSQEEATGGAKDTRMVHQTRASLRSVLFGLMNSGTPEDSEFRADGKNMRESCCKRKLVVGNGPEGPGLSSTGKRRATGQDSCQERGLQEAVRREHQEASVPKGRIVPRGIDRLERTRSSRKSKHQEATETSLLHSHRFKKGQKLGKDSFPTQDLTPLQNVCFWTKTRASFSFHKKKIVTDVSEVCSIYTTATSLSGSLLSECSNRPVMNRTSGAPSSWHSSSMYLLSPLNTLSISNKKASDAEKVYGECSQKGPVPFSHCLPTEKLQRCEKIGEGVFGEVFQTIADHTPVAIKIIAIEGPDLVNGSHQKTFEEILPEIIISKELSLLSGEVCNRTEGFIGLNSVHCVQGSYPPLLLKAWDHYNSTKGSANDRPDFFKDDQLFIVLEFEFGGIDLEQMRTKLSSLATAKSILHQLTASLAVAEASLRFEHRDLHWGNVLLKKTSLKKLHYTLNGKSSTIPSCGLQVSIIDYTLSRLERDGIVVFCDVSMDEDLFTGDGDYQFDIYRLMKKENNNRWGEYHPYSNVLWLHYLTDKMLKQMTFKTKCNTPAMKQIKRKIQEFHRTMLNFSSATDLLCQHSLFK

In order of rising residual activity:
1. Oc1c2ccccc2c2c3c(cccc13)N=N2  10%
2. O=C1Nc2ccccc2/C1=C1/Nc2ccccc2/C1=N\OCCC(O)CO (stereo not given)  13%
3. O=Nc1c(-c2c(O)[nH]c3ccccc23)[nH]c2ccccc12  26%
4. O=C1NC(=O)/C(=C\c2ccc3nccnc3c2)S1  27%
5. Cn1nc2c3c(cccc31)C(=O)c1ccccc1-2  41%
6. Oc1ccc(-c2nc(-c3ccc(F)cc3)c(-c3ccncc3)[nH]2)cc1  55%
7. COc1cc2ncnc(Nc3ccc(O)c(Br)c3)c2cc1OC  65%
8. O=C1Nc2cc(Br)ccc2/C1=C1/Nc2ccccc2/C1=N\O  68%
9. c1ccc(-c2n[nH]cc2-c2ccnc3ccccc23)nc1  71%
10. O=C1c2ccccc2-[n+]2ccc3c([nH]c4ccccc43)c21  73%
11. Nc1ccc2ncnc(NCCc3ccc(Oc4ccccc4)cc3)c2c1  75%
12. O=C1NC(=O)/C(=C/c2ccc3c(c2)OC(F)(F)O3)S1  78%
13. CC(C)n1cnc2/c(=N/c3cccc(Cl)c3)nc(NCCO)[nH]c21  80%
14. COc1ccc(S(=O)(=O)N(CCO)c2ccccc2CN(C)C/C=C/c2ccc(Cl)cc2)cc1  82%
15. CN(C)c1ccc(/C=C2\C(=O)Nc3ccccc32)cc1  83%
16. O=c1c2ccccc2[nH]c(=S)n1CCN1CCC(=C(c2ccc(F)cc2)c2ccc(F)cc2)CC1  84%
17. CO[C@H]1C[C@@H]2CC[C@@H](C)[C@@](O)(O2)C(=O)C(=O)N2CCCC[C@H]2C(=O)O[C@H]([C@H](C)C[C@@H]2CC[C@@H](O)[C@H](OC)C2)CC(=O)[C@H](C)/C=C(\C)[C@@H](O)[C@@H](OC)C(=O)[C@H](C)C[C@H](C)/C=C/C=C/C=C/1C  86%
18. Cc1cc2ncc(-c3ccccc3)nc2cc1C  87%
19. Oc1ccc(Nc2nc(-c3ccc(Cl)cc3)cs2)cc1  88%
20. NC(=O)c1ccc2[nH]c(-c3ccc(Oc4ccc(Cl)cc4)cc3)nc2c1  89%
21. O=C(O)c1ccc2c3c1cccc3c(=O)n1c3ccccc3nc21  91%
22. O=c1cc(-c2cccc3c2Sc2ccccc2S3)oc(N2CCOCC2)c1  94%
23. Cc1ccc(S(=O)(=O)/C=C/C#N)cc1  94%
24. O=C1NC(=O)c2c1c1c3ccccc3[nH]c1c1[nH]c3cc(Br)ccc3c21  99%
25. Cn1cc(/C=C2\C(=O)Nc3ccc(S(N)(=O)=O)cc32)c2ccccc21  101%
26. COc1ccc(CNc2nc(N(CCO)CCO)nc3c2ncn3C(C)C)cc1  104%
27. Cn1cnc2cc3c(Nc4cccc(Br)c4)ncnc3cc21  108%
28. N#C/C(=C(\N)Sc1ccc(N)cc1)c1ccccc1C(F)(F)F  108%
29. CCC(=O)Nc1ccc2ncnc(Nc3cccc(Br)c3)c2c1  109%
30. COc1ccc(C(=O)Nc2sc3c(c2C(N)=O)CCCC3)cc1OC  109%
31. CNc1cc2c(Nc3cccc(Br)c3)ncnc2cn1  109%
32. O=C(Nc1cccc(Nc2cc(Nc3cccc(C(F)(F)F)c3)ncn2)c1)C1CC1  110%
33. COc1cccc(-c2cc(=O)c3ccccc3o2)c1N  118%
34. Cc1nc2cc3nc(-c4cccs4)cnc3cc2n1C  123%
35. Nc1n[nH]c2nnc(-c3c(-c4ccccc4)nn4ccccc34)cc12  128%
